Test [1] in a line: NCI Yeast Anticancer Drug Screen. Data for the rad50 strain (AID 155).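 Also: 0% = growth of vehicle-only cultures of the same strain.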 The settings on record: S. cerevisiae rad50 strain growth inhibition, stronger effect = higher value. The procedure, abridged: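 Relative growth inhibition (compound vs vehicle) was measured in yeast with a defined repair-gene alteration.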
Test [2] in a line: NCI Yeast Anticancer Drug Screen. Data for the mec2-1 strain (AID 157). The note with it: S. cerevisiae mec2-1 strain, stronger effect = higher value. The procedure, abridged: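 Compounds were applied to mec2-1 yeast cells. Their growth was then compared with that of vehicle-treated cultures to give growth inhibition.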
Test [3] in a line: NCI Yeast Anticancer Drug Screen. Data for the sgs1 mgt1 strain (AID 161).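 Also: 0% = growth of cultures given vehicle only.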 The note with it: S. cerevisiae sgs1 mgt1 strain, stronger effect = higher value. An outline of the steps:
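Compounds are added to genetically altered yeast, and growth is compared with cultures given vehicle alone to give percent inhibition.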

The nature of test [4]: NCI Yeast Anticancer Drug Screen. Data for the cln2 rad14 strain (AID 165).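 Also: 0% = growth equal to vehicle treated cultures.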 The note with it: S. cerevisiae cln2 rad14 strain, stronger effect = higher value. The procedure, abridged: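 Strain: cln2 rad14 yeast, altered in cell cycle control and DNA damage repair. Read-out: growth inhibition vs vehicle.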
A short description of test [5]: NCI Yeast Anticancer Drug Screen. Data for the bub3 strain (AID 167). The note with it: S. cerevisiae bub3 mutant strain, stronger effect = higher value. The procedure, abridged:
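Screening used yeast with an engineered genetic alteration affecting cell cycle control. Compound-exposed cultures were compared with vehicle cultures, and reduced growth was taken as inhibition.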

Test [6] is described as follows: NCI Yeast Anticancer Drug Screen. Data for the mlh1 rad18 strain (AID 175). The settings on record: S. cerevisiae mlh1 rad18 strain growth inhibition, stronger effect = higher value. An outline of the steps: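 A repair-deficient yeast strain is exposed to test compound, and growth is scored relative to vehicle-treated controls.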
The mark [7] stands for this setting: at 5.0 µM (retest, dose inferred, filed as 0.5).
Where [8] appears, read: at 50.0 µM (retest, dose inferred, filed as 5.0).

This is part of a sample that, as a whole, favours compounds with a hit. Of some 79,000 tested, about 15% had one in any assay. A number with no mark means an inactive call. The source made the active and inactive calls. Rule as the data show it: active = growth inhibition above about 70%; inactive = the rest.

Turning to `Cc1ccc2c(-c3ccccc3)c3ccccc3[s+]c2c1`, the growth inhibition was 2% in test [1] (setting [7]); 99% (active) in test [1] (setting [8]); 99.5% (active) in test [1] (at 50.0 µM); 2% in test [2] (setting [7]); 100% (active) in test [2] (setting [8]); 99.3% (active) in test [2] (at 50.0 µM). Further, the growth inhibition is 6% in test [3] (setting [7]); 99% (active) in test [3] (setting [8]); 99.5% (active) in test [3] (at 50.0 µM); 1% in test [4] (setting [7]); 99% (active) in test [4] (setting [8]); 99% (active) in test [4] (at 50.0 µM). Moreover, the growth inhibition was -13% in test [5] (setting [7]); 99% (active) in test [5] (setting [8]); 99.2% (active) in test [5] (at 50.0 µM); 1% in test [6] (setting [7]); 99% (active) in test [6] (setting [8]); 99.2% (active) in test [6] (at 50.0 µM).

For the compound `COc1cc2c(cc1OC)C(OC)N(C)c1c-2ccc2cc3c(cc12)OCO3` (stereo not given), the growth inhibition in test [1] (setting [7]) was 16%; in test [1] (setting [8]), 41%; in test [1] (at 50.0 µM), 3.45%; in test [2] (setting [7]), 9%; in test [2] (setting [8]), 12%; in test [2] (at 50.0 µM) it was -48%. For the same compound, the growth inhibition in test [3] (setting [7]) was 7%; in test [3] (setting [8]), 30%; in test [3] (at 50.0 µM), -22.1%; in test [4] (setting [7]), 16%; in test [4] (setting [8]), 33%; in test [4] (at 50.0 µM) it was 6.7%. The growth inhibition is 2% in test [5] (setting [7]); 30% in test [5] (setting [8]); -40% in test [5] (at 50.0 µM); 17% in test [6] (setting [7]); 24% in test [6] (setting [8]); -21.8% in test [6] (at 50.0 µM).

For the compound `O=C(N/N=C/c1cc(Br)cc(Br)c1[O-])c1ccccc1O.O=C(N/N=C/c1cc(Br)cc(Br)c1[O-])c1ccccc1O.[Ni+2]`, the growth inhibition is 97% (active) in test [1] (setting [7]); 98% (active) in test [1] (setting [8]); 18.4% in test [1] (at 50.0 µM); 98% (active) in test [2] (setting [7]); 98% (active) in test [2] (setting [8]); 87% (active) in test [2] (at 50.0 µM). Besides, the growth inhibition in test [3] (setting [7]) is 98% (active); in test [3] (setting [8]) it was 99% (active); in test [3] (at 50.0 µM), 61.2%; in test [4] (setting [7]), 93% (active); in test [4] (setting [8]), 98% (active); in test [4] (at 50.0 µM), 31.6%. In addition, the growth inhibition in test [5] (setting [7]) was 96% (active); in test [5] (setting [8]), 97% (active); in test [5] (at 50.0 µM) it was 85.5% (active); in test [6] (setting [7]) it was 96% (active); in test [6] (setting [8]), 98% (active); in test [6] (at 50.0 µM), 55.6%.

Take `NCCNCCNCCNCCN` (tested in a mixture with another compound): the growth inhibition in test [1] (setting [7]) is 0%; in test [1] (setting [8]) it was 1%; in test [1] (at 50.0 µM) it was 90.3% (active); in test [2] (setting [7]) it was -35%; in test [2] (setting [8]), 0%; in test [2] (at 50.0 µM), 25.8%. In addition, the growth inhibition in test [3] (setting [7]) was 0%; in test [3] (setting [8]), 2%; in test [3] (at 50.0 µM) it was 52.9%; in test [4] (setting [7]), 2%; in test [4] (setting [8]) it was 4%; in test [4] (at 50.0 µM), 35.8%. The growth inhibition was -1% in test [5] (setting [7]); -5% in test [5] (setting [8]); 80% (active) in test [5] (at 50.0 µM); 0% in test [6] (setting [7]); 2% in test [6] (setting [8]); 62.5% in test [6] (at 50.0 µM).

On to `C/C(=C\c1ccc(Cl)c(Cl)c1)[N+](=O)[O-]`, for which the growth inhibition in test [1] (setting [7]) was 82% (active); in test [1] (setting [8]) it was 98% (active); in test [1] (at 50.0 µM), 0%; in test [2] (setting [7]), 12%; in test [2] (setting [8]), 92% (active); in test [2] (at 50.0 µM), -9.75%. Also, the growth inhibition in test [3] (setting [7]) was 27%; in test [3] (setting [8]), 100% (active); in test [3] (at 50.0 µM), 21%; in test [4] (setting [7]), 5%; in test [4] (setting [8]), 59%; in test [4] (at 50.0 µM), -14.3%. Besides, the growth inhibition in test [5] (setting [7]) is 14%; in test [5] (setting [8]) it was 98% (active); in test [5] (at 50.0 µM), -4.85%; in test [6] (setting [7]), 8%; in test [6] (setting [8]), 54%; in test [6] (at 50.0 µM), 23.1%.

As for `CCC[CH2][Sn]1([CH2]CCC)[O]C(=O)CN=Cc2ccccc2[O]1`, the growth inhibition in test [1] (setting [7]) was 88% (active); in test [1] (setting [8]), 88% (active); in test [1] (at 50.0 µM), 88.5% (active); in test [2] (setting [7]) it was 92% (active); in test [2] (setting [8]) it was 92% (active); in test [2] (at 50.0 µM), 92% (active). Further, the growth inhibition is 85% (active) in test [3] (setting [7]); 85% (active) in test [3] (setting [8]); 90% (active) in test [3] (at 50.0 µM); 91% (active) in test [4] (setting [7]); 91% (active) in test [4] (setting [8]); 90.8% (active) in test [4] (at 50.0 µM). Moreover, the growth inhibition in test [5] (setting [7]) was 90% (active); in test [5] (setting [8]) it was 90% (active); in test [5] (at 50.0 µM) it was 89.9% (active); in test [6] (setting [7]) it was 90% (active); in test [6] (setting [8]), 90% (active); in test [6] (at 50.0 µM) it was 89.5% (active).

On to `COc1ccc([As]=[As]c2ccc(OC)cc2)cc1` (stereo not given), for which the growth inhibition was -23% in test [1] (setting [7]); 97% (active) in test [1] (setting [8]); 99.3% (active) in test [1] (at 50.0 µM); 5% in test [2] (setting [7]); 97% (active) in test [2] (setting [8]); 99.3% (active) in test [2] (at 50.0 µM). The growth inhibition in test [3] (setting [7]) is -18%; in test [3] (setting [8]), 99% (active); in test [3] (at 50.0 µM), 99.2% (active); in test [4] (setting [7]), -25%; in test [4] (setting [8]) it was 94% (active); in test [4] (at 50.0 µM) it was 99.2% (active). The growth inhibition is -12% in test [5] (setting [7]); 98% (active) in test [5] (setting [8]); 99.2% (active) in test [5] (at 50.0 µM); -9% in test [6] (setting [7]); 99% (active) in test [6] (setting [8]); 99.1% (active) in test [6] (at 50.0 µM).

In the case of `O=c1oc2cc(O)ccc2c(O)c1C(c1ccc(/C=C/c2ccccc2)cc1)c1c(O)c2ccc(O)cc2oc1=O`, the growth inhibition is 43% in test [1] (setting [7]); 98% (active) in test [1] (setting [8]); 89% (active) in test [1] (at 50.0 µM); 19% in test [2] (setting [7]); 99% (active) in test [2] (setting [8]); 91.8% (active) in test [2] (at 50.0 µM). The growth inhibition in test [3] (setting [7]) was -20%; in test [3] (setting [8]), 97% (active); in test [3] (at 50.0 µM), 89.8% (active); in test [4] (setting [7]), 14%; in test [4] (setting [8]), 98% (active); in test [4] (at 50.0 µM) it was 90.7% (active). Also, the growth inhibition is 15% in test [5] (setting [7]); 42% in test [5] (setting [8]); 86% (active) in test [5] (at 50.0 µM); 8% in test [6] (setting [7]); 99% (active) in test [6] (setting [8]); 92.5% (active) in test [6] (at 50.0 µM).

`Nc1c([N+](=O)[O-])cc(Cl)cc1[N+](=O)[O-]`: the growth inhibition in test [1] (setting [7]) was 1%; in test [1] (setting [8]), 84% (active); in test [1] (at 50.0 µM), 73.8% (active); in test [2] (setting [7]), 0%; in test [2] (setting [8]), 89% (active); in test [2] (at 50.0 µM) it was 63.8%. The growth inhibition is 1% in test [3] (setting [7]); 98% (active) in test [3] (setting [8]); 94.2% (active) in test [3] (at 50.0 µM); 1% in test [4] (setting [7]); 28% in test [4] (setting [8]); -14.6% in test [4] (at 50.0 µM). In addition, the growth inhibition in test [5] (setting [7]) is -3%; in test [5] (setting [8]), 86% (active); in test [5] (at 50.0 µM) it was 64.7%; in test [6] (setting [7]) it was 2%; in test [6] (setting [8]) it was 97% (active); in test [6] (at 50.0 µM), 78.3% (active).

For the compound `CC(=O)OC[C@]12C[C@H](OC(=O)CC(C)C)C(C)=C[C@H]1OC1[C@H](O)[C@@H](OC(C)=O)[C@@]2(C)[C@@]12CO2`, the growth inhibition in test [1] (setting [7]) was 97% (active); in test [1] (setting [8]), 98% (active); in test [1] (at 50.0 µM) it was 92.8% (active); in test [2] (setting [7]), 98% (active); in test [2] (setting [8]), 99% (active); in test [2] (at 50.0 µM) it was 94.4% (active). Also, the growth inhibition was 99% (active) in test [3] (setting [7]); 99% (active) in test [3] (setting [8]); 93.8% (active) in test [3] (at 50.0 µM); 97% (active) in test [4] (setting [7]); 98% (active) in test [4] (setting [8]); 91.8% (active) in test [4] (at 50.0 µM). For the same compound, the growth inhibition in test [5] (setting [7]) was 98% (active); in test [5] (setting [8]) it was 99% (active); in test [5] (at 50.0 µM), 92.2% (active); in test [6] (setting [7]) it was 97% (active); in test [6] (setting [8]) it was 98% (active); in test [6] (at 50.0 µM), 92.6% (active).

These data come from PubChem BioAssay (NCI).
